Hit rate of the full screen: of about 340,000 compounds, about 1,200 (0.35%) were called active.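 Rule for the calls: active = potentiation over 3 SD above the plate norm (cut at about 30% in these data); inactive = the rest.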 The list comes from a sample in which actives are over-represented; it also holds similar structures and randomly drawn compounds.

Sequence of D(2) dopamine receptor (Homo sapiens) (P14416 whole entry, looked up): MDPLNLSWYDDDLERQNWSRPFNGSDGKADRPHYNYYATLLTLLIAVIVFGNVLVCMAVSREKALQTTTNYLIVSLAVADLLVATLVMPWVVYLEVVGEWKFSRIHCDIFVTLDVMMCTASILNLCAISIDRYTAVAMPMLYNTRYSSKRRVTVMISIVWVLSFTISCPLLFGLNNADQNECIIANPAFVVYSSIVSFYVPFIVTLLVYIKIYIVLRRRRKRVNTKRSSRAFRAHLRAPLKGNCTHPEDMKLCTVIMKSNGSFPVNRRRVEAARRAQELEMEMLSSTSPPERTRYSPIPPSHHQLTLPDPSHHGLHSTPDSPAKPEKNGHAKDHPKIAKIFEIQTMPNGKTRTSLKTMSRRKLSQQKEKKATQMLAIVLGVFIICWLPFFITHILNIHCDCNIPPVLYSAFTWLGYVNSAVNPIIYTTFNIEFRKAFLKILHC

This assay deals with D(2) dopamine receptor (Homo sapiens) (UniProt P14416). Put plainly: HTS Assay for Positive Allosteric Modulators of the Human D2 Dopamine Receptor: Primary Screen for Potentiators. Note: 0% is about no effect. The conditions noted are these: HEK293 T-REx D2, calcium flux, EC20 dopamine potentiation; at 10 µM; active compounds read high. Summed up:
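Potentiation of an EC20 dopamine calcium response measured kinetically over 180 s, after a preceding 180 s compound-only read flagging agonists. Cells: inducible Hek293 Trex D2 line, 4000/well, cultured overnight at 30 C before dye loading.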
Turning to `CC(=O)Nc1ccc(S(=O)(=O)Nc2cccc(NC(=O)C(C)(C)C)c2)cc1`, the potentiation is 0.479% (inactive).

Consider `CN(c1ccc(C(=O)NCc2ccccn2)cc1)S(C)(=O)=O`, for which the potentiation was 42.4% (active).

For `Cc1cc(C)cc(-n2c(SCC(=O)NCC3CCCO3)nc3c([nH]c4ccccc43)c2=O)c1` (stereo not given), the potentiation was -6.86% (inactive). `CN1CCN(C2(CNC(=O)COc3ccc(C(C)(C)C)cc3)CCCCC2)CC1`: the potentiation was -18.8% (inactive). In the case of `CCCCNC(=O)c1cc(-c2ccc(Cl)c(Cl)c2)on1`, the potentiation was -3.44% (inactive). Turning to `CC(C)c1c(C(=O)N/N=C/c2ccc(-c3ccccc3)cc2)nnn1-c1nonc1N`, the potentiation is 4.04% (inactive).

For the compound `Cn1nnnc1SCCNCc1ccc(Cl)c(Cl)c1`, the potentiation was -14.4% (inactive). For the compound `Nc1nc(NCC2CCCO2)nc(Nc2ccccc2F)c1[N+](=O)[O-]` (stereo not given), the potentiation was 31.9% (active).

On to `CCc1ccc(C2C(C(=O)Nc3ccccc3)=C(C)Nc3c(C(=O)Nc4ccc(C)cc4)cnn32)cc1` (stereo not given), for which the potentiation was 4.34% (inactive). Consider `COc1cc(CNC(=O)c2cc3n(n2)CCCN(Cc2cccc(F)c2)C3=O)cc(OC)c1OC`, for which the potentiation was 7.44% (inactive). As to `Cc1c(Cl)cccc1NC(=O)Nc1ccc(C(=O)N2CCCC2)cc1`, the potentiation is -6.53% (inactive). In the case of `COC(=O)c1ccc(OC)c(Cn2c(=O)n(Cc3ccccc3)c(=O)c3c2c2cc(OC)ccc2n3C)c1`, the potentiation was -2.94% (inactive). In the case of `COc1ccc(NC(C)=O)cc1NC(=O)CN1CCN(C2c3ccccc3-c3ccccc32)CC1` it was 30.8% (active).

`COc1ccc(CCNC(=O)c2cc(=O)c3c(C)cc(C)cc3o2)cc1OC`: the potentiation is -14.8% (inactive). As for `CC(=O)NCCC(=O)Nc1cc(S(=O)(=O)N2CCCCC2)ccc1Oc1cccc(C)c1`, the potentiation was -0.184% (inactive). In the case of `COc1ccccc1NC(=O)c1oc2ccccc2c1NC(=O)COc1ccccc1OC`, the potentiation is -6.56% (inactive). With `CC(C)(C)C(=O)CCN1C(=O)C2(OCCO2)c2ccccc21`, the potentiation is 31.3% (active). With `Cc1ccc(C(=O)CSc2nc3ccccc3c(=O)n2N)o1`, the potentiation is 2.64% (inactive). For `CCOc1ccc(-n2c(SCC(=O)NCc3ccccc3)nc3n[nH]c(C)c3c2=N)cc1`, the potentiation is -3.4% (inactive).

Take `O=C(NCCCN1CCN(c2cccc(Cl)c2)CC1)c1nnc(Cc2ccc(F)cc2Cl)o1`: the potentiation was -20.3% (inactive).

On to `COc1ccc(Cn2ccnc2SCC(=O)Nc2ccc3c(c2)OCO3)cc1`, for which the potentiation was 1.53% (inactive).

Turning to `CCc1ccc(CNC(=O)c2ccc(CS(=O)c3ccc(Br)cc3)o2)cc1` (stereo not given), the potentiation is 3.07% (inactive). On to `COc1cccc(CSc2nc3nc(C)cc(C)n3n2)c1`, for which the potentiation is -5.34% (inactive). With `Nc1nonc1-n1nnc(C(=O)N/N=C/C2CCCCC2)c1-c1ccccc1`, the potentiation was 38.6% (active). For the compound `CCOc1ccc(NC(=S)N2CCCCCC2)cc1`, the potentiation is 30.1% (active).

Values taken from PubChem BioAssay AID485347 (National Center for Advancing Translational Sciences (NCATS), 2010).
